Results taken from PMC7862700, “An all-to-all approach to the identification of sequence-specific readers for epigenetic DNA modifications on cytosine”.

What was measured:
Experiment in all cases: DAPPL (digital affinity profiling via proximity ligation, sequencing); 10 mM Tris-HCl pH 7.5, 50 mM NaCl, 1 mM DTT, 4% glycerol, room temperature, 30 min; GST-TFs on glutathione beads, 16-mer random dsDNA library, 0.1% formaldehyde crosslink after washing; high values mean tight binding
Conditions in all cases: protein: recombinant; tags: N-terminal GST; dsDNA, one strand shown
ELK1 = target: T1, ELK1 (Homo sapiens, UniProt P19419 1-428)
T1 sequence: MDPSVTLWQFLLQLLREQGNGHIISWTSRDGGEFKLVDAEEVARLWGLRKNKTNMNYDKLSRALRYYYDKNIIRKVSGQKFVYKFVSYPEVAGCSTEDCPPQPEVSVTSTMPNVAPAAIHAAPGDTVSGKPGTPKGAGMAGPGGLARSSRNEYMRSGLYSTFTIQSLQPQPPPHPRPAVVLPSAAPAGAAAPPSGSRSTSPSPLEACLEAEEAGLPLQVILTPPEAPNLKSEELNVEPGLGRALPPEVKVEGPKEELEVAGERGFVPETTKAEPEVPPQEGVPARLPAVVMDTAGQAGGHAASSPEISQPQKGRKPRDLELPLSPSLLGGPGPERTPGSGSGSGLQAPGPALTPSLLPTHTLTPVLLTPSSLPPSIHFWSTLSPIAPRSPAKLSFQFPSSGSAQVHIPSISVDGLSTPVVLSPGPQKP
Procedure, shortened: (§1)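 GST fusions of human transcription factors were expressed in yeast and captured with glutathione beads. Once given DNA barcodes and pooled alongside a tag-only sample, they were incubated for 30 min at room temperature with 200 nmole of a random double-stranded 16-mer DNA library in Tris/NaCl/DTT/glycerol buffer, then washed, crosslinked (0.1% formaldehyde), proximity-ligated, PCR-amplified and sequenced on an Illumina NextSeq500. The binding signal of each hexamer is its read frequency for a factor divided by its frequency for the tag-only sample.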

EHF = target: T2, EHF (Homo sapiens, UniProt Q9NZC4 1-300)
T2 sequence: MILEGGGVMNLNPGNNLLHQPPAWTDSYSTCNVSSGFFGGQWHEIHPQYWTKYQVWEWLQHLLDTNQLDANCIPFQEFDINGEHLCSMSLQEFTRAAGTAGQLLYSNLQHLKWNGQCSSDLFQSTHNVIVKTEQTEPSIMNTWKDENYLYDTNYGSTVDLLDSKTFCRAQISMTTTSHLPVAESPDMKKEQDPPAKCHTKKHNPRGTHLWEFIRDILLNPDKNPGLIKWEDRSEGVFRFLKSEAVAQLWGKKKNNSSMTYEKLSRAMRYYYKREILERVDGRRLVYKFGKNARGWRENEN
Procedure, shortened: as §1

ETV5 = ETV5 (Homo sapiens, UniProt P41161 1-510)
Sequence of ETV5 (P41161 whole entry): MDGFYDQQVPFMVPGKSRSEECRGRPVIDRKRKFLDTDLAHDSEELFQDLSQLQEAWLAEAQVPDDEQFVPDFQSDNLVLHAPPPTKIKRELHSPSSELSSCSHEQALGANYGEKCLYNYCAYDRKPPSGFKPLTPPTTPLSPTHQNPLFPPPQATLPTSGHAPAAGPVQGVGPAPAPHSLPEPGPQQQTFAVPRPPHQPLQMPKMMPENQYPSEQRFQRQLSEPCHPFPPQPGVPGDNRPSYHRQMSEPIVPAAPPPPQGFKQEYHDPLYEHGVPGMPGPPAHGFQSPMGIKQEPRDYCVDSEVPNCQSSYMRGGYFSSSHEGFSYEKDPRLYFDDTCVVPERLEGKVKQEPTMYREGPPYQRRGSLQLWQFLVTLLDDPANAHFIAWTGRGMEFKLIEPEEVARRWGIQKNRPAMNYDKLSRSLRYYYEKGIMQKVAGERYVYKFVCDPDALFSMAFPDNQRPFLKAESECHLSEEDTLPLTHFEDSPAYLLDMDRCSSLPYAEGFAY
Procedure, shortened: as §1

ELK4 = target: T3, ELK4 (Homo sapiens, UniProt P28324-2 1-405)
T3 sequence: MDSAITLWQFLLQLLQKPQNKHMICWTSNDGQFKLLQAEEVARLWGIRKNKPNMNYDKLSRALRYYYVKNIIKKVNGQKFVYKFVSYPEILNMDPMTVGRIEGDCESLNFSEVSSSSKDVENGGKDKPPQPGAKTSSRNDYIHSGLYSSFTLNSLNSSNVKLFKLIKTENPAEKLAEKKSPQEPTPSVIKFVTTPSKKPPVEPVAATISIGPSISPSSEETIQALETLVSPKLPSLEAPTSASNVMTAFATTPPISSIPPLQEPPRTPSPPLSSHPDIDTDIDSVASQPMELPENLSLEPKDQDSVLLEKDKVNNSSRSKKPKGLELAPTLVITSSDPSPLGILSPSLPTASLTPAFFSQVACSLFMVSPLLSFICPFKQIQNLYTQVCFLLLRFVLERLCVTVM
Procedure, shortened: as §1

ERF = target: T4, ERF (Homo sapiens, UniProt P50548 1-548)
T4 sequence: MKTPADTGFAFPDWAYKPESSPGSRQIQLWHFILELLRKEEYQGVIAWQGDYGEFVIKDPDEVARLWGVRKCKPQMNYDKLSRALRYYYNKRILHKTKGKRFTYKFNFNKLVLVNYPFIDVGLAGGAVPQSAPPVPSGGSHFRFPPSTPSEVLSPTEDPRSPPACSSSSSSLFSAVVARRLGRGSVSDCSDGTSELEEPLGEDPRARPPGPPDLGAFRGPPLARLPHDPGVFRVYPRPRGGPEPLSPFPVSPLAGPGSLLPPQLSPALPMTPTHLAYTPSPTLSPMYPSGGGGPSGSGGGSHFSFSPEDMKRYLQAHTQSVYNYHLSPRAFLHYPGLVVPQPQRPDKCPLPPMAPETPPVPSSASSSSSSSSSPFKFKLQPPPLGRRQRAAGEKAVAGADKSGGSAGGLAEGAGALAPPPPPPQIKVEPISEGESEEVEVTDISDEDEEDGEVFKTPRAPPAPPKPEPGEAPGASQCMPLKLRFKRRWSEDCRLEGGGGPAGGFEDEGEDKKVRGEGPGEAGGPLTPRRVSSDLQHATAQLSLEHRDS
Procedure, shortened: as §1

ETV3 = target: T5, ETV3 (Homo sapiens, UniProt P41162-2 1-143)
T5 sequence: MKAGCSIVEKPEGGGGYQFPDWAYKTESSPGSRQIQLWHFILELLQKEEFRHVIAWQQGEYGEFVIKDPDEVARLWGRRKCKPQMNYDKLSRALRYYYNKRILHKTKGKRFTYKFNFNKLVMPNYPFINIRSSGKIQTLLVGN
Procedure, shortened: as §1

ETV6 = ETV6 (Homo sapiens, UniProt P41212 1-452)
Sequence of ETV6 (P41212 whole entry): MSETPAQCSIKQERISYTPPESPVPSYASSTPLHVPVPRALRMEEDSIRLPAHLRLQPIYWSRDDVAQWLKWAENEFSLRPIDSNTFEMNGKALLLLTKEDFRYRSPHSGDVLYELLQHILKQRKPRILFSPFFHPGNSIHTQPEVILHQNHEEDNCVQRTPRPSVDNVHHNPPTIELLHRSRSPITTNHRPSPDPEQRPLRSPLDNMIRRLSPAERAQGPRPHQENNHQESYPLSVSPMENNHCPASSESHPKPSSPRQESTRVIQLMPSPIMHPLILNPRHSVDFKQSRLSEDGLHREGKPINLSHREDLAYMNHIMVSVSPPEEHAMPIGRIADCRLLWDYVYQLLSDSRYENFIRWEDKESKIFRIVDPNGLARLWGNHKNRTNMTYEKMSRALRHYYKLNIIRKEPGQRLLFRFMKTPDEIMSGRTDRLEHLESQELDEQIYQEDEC
Procedure, shortened: as §1

ERG = target: T6, ERG (Homo sapiens, UniProt P11308 1-479)
T6 sequence: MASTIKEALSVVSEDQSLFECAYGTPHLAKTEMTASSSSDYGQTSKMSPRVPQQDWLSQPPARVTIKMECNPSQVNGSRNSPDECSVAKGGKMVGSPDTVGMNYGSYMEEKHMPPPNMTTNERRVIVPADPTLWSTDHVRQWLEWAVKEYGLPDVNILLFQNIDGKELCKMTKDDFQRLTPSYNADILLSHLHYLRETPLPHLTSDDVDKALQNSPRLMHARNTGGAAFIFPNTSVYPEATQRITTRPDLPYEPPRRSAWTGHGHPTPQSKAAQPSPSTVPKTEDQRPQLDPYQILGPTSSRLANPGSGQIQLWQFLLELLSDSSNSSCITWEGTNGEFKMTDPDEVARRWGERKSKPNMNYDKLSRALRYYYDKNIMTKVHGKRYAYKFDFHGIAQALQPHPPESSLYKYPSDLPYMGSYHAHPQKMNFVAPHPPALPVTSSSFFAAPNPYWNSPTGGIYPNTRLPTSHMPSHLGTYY
Procedure, shortened: as §1

ELF1 = ELF1 (Homo sapiens, UniProt P32519 1-619)
Sequence of ELF1 (P32519 whole entry): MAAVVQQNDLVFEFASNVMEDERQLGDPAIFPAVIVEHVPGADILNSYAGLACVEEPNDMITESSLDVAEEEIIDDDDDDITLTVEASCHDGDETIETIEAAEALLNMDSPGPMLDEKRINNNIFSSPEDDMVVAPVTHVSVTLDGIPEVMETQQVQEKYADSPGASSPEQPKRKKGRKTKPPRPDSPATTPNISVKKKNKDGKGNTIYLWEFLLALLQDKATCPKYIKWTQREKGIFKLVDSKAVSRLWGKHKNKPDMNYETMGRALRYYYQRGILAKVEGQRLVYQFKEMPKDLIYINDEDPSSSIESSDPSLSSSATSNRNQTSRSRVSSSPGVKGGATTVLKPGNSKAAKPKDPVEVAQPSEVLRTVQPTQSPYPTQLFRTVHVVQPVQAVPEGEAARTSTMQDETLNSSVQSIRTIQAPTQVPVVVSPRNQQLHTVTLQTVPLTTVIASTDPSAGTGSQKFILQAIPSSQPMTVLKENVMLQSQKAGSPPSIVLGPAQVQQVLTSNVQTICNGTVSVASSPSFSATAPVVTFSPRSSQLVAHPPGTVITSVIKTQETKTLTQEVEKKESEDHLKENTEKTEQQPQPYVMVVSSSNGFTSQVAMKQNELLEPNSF
Procedure, shortened: as §1

SPIB = SPIB (Homo sapiens, UniProt Q01892 1-262)
Sequence of SPIB (Q01892 whole entry): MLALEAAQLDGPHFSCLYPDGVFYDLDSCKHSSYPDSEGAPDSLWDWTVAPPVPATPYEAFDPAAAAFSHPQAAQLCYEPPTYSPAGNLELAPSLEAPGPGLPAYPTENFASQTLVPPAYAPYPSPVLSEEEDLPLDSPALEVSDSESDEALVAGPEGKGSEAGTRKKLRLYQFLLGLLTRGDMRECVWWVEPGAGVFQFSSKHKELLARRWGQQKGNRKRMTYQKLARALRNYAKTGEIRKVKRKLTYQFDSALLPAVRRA
Procedure, shortened: as §1

ELK3 = target: T7, ELK3 (Homo sapiens, UniProt P41970 1-407)
T7 sequence: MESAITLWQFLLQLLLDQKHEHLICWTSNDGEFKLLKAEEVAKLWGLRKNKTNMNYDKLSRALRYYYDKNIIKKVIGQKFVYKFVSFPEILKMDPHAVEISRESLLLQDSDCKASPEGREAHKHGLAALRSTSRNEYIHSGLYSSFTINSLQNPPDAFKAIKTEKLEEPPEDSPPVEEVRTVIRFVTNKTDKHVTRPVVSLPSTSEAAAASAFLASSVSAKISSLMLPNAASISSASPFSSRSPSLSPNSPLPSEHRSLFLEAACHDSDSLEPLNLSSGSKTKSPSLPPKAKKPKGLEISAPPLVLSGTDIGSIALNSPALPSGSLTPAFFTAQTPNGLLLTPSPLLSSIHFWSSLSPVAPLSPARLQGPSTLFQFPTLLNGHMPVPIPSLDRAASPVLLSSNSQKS
Procedure, shortened: as §1

ELF4 = ELF4 (Homo sapiens, UniProt Q99607 1-663)
Sequence of ELF4 (Q99607 whole entry): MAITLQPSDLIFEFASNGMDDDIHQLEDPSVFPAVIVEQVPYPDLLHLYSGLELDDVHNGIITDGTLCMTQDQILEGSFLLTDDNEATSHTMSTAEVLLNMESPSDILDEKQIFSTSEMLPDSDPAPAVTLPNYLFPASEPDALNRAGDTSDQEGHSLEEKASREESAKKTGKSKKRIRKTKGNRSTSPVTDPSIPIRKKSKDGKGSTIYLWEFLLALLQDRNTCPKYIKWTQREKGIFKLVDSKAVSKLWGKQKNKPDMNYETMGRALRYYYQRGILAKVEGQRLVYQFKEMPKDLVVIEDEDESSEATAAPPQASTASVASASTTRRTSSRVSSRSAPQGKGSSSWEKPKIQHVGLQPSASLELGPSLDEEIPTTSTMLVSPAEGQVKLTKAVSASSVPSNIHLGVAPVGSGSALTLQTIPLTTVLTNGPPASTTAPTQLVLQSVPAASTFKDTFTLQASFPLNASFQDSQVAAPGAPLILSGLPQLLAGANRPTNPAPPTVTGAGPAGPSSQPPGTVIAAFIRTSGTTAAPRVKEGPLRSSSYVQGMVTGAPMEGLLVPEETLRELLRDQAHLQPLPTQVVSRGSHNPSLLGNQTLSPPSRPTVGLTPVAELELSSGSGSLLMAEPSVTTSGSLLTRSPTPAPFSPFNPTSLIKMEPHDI
Procedure, shortened: as §1

ETS2 = target: T8, ETS2 (Homo sapiens, UniProt P15036 1-469)
T8 sequence: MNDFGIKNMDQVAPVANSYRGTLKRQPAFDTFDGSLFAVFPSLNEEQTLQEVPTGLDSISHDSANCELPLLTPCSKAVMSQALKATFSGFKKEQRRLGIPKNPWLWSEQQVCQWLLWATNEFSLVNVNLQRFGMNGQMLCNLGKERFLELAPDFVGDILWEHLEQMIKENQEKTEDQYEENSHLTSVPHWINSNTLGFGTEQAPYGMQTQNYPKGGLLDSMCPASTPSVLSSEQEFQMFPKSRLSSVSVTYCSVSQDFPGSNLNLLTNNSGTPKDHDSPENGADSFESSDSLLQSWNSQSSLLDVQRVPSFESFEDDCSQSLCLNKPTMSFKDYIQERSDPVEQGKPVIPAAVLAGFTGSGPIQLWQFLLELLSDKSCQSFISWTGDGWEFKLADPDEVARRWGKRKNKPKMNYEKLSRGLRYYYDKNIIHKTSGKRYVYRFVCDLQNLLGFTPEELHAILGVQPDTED
Procedure, shortened: as §1

ETV7 = target: T9, ETV7 (Homo sapiens, UniProt Q9Y603 1-341)
T9 sequence: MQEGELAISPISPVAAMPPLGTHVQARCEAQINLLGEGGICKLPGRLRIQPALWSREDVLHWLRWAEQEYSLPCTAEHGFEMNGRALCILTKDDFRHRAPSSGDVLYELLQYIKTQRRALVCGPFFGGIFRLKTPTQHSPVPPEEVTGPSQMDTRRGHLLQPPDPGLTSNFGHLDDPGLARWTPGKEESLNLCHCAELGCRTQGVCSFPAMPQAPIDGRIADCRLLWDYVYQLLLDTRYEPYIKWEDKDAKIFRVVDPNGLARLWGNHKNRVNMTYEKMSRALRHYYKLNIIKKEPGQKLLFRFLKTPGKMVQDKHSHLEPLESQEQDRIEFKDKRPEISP
Procedure, shortened: as §1

Sequence | binding signal (ELK1) | binding signal (EHF) | binding signal (ETV5) | binding signal (ELK4) | binding signal (ERF) | binding signal (ETV3) | binding signal (ETV6) | binding signal (ERG) | binding signal (ELF1) | binding signal (SPIB) | binding signal (ELK3) | binding signal (ELF4) | binding signal (ETS2) | binding signal (ETV7)
TGAAGC | 1.05 fold enrichment (6-mer frequency, TF over GST control) | 1.04 fold enrichment (6-mer frequency, TF over GST control) | 1.01 fold enrichment (6-mer frequency, TF over GST control) | 1.04 fold enrichment (6-mer frequency, TF over GST control) | 1.07 fold enrichment (6-mer frequency, TF over GST control) | 1 fold enrichment (6-mer frequency, TF over GST control) | 1.01 fold enrichment (6-mer frequency, TF over GST control) | – | – | – | – | – | – | –
CGGCAA | – | – | 1.02 fold enrichment (6-mer frequency, TF over GST control) | – | – | – | 1.02 fold enrichment (6-mer frequency, TF over GST control) | – | – | – | – | – | – | –
CCACCG | – | 1.07 fold enrichment (6-mer frequency, TF over GST control) | 1 fold enrichment (6-mer frequency, TF over GST control) | – | 1.2 fold enrichment (6-mer frequency, TF over GST control) | 1.04 fold enrichment (6-mer frequency, TF over GST control) | 1.06 fold enrichment (6-mer frequency, TF over GST control) | 1.03 fold enrichment (6-mer frequency, TF over GST control) | 1.01 fold enrichment (6-mer frequency, TF over GST control) | 1.09 fold enrichment (6-mer frequency, TF over GST control) | 1.06 fold enrichment (6-mer frequency, TF over GST control) | 1.11 fold enrichment (6-mer frequency, TF over GST control) | 1.02 fold enrichment (6-mer frequency, TF over GST control) | 1.06 fold enrichment (6-mer frequency, TF over GST control)
